Screens from PubChem BioAssay.
MCF10A rerep – induces DNA re-replication in MCF 10a normal breast cells; MCF 10A DNA re-replication, Hoechst nuclear intensity, 48 h; Potency, µM (highest dose often 46.1 µM), for the others: at the top dose activity, positive = re-replication, most hits filed as activators; 350,000 compounds, 2.9% hits; AID 624296; further: potency means the concentration at half of the fitted maximal effect; % of control where 0% means no effect; nearly all actives have a fitted effect of over 50% in size
SW480 rereplic – inducers of DNA re-replication in SW480 colon cancer cells. SW480 DNA re-replication, Hoechst DNA content imaging, 48 h. Potency, µM (highest dose often 46.1 µM), for the others: at the highest dose re-replication activation, usual class: activators. 340,000 compounds, 1.8% hits; further: potency means the concentration at half of the fitted maximal effect; % of control where 0% means no effect; nearly all actives have a fitted effect of over 55% in size
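DNA re-replication was detected as more nuclei of elevated Hoechst intensity after 48 hr exposure to compound (23 nL pinned per well of 250 cells).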
KB-3-1 tox – KB-3-1 parental cell cytotoxicity. KB-3-1 viability, CellTiter-Glo ATP luminescence, 72 h. Potency, µM (titrated, usually from 46.1 µM), most hits filed as cytotoxic. 400,000 compounds, 1.4% hits; further: potency means the concentration at half of the fitted maximal effect; on the % scale 0 is the no-effect control and ±100 the full control effect; nearly all actives have a fitted effect of over 60% in size
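Cytotoxicity in the drug-sensitive parental line KB-3-1 was scored as loss of CellTiter-Glo luminescence following 72 h incubation with compound. Values come from curve fitting of normalized concentration-response data.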
D3 antag – blocks the human D3 dopamine receptor; max response, negative = inhibition, %; P35462; AID 652054; D3R cells, DiscoveRx beta-arrestin luminescence, antagonist mode; stronger effect = lower value; 360,000 compounds, 2.5% hits; in the data active means max response below about -50%; inconclusive means no clear call, values can overlap the other calls; further: on the % scale 0 is the no-effect control and ±100 the full control effect
Target sequence (P35462 whole entry, looked up): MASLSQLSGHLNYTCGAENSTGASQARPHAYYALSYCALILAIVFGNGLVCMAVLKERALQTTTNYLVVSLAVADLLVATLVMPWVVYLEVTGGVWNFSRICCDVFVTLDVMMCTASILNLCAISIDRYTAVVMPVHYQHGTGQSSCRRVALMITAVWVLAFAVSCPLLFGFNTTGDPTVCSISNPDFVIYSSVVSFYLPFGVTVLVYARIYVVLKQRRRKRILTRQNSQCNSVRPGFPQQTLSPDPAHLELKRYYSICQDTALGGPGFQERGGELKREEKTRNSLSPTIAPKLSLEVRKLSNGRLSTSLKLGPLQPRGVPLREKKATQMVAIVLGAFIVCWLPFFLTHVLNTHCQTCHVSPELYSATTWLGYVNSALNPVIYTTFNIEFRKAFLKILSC
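Cells plated overnight at 1500 cells/well, then exposed to library compounds with dopamine controls for 90 minutes at 37 degrees C. DiscoveRx reagent added for 30–60 minutes at room temperature; luminescence read, quantitative HTS format.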
D3 ag – agonists of human D3 dopamine receptor. P35462. D3R DiscoveRx beta-arrestin cells, luminescence, 90 min. max activation, %. 410,000 compounds, 0.58% hits; in the data active means max activation above about 30%; further: 0% is about no effect
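Agonist mode: compounds and dopamine controls were applied to plated cells for 90 min at 37 degrees C after an overnight attachment at 1500 cells/well. Luminescent read-out followed 30 - 60 minutes at room temperature with DiscoveRx detection reagent.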
KB-V1 cytotox – kills drug-selected multidrug resistant KB-V1 cells. KB-V1 MDR cells viability, CellTiter-Glo, 72 h. Potency, µM (highest dose often 46.1 µM), most hits filed as cytotoxic. 400,000 compounds, 3.4% hits. AID 1347076; further: potency means the concentration at half of the fitted maximal effect; on the % scale 0 is the no-effect control and ±100 the full control effect; nearly all actives have a fitted effect of over 60% in size
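Cells of the MDR subline KB-V1 are plated, dosed with compound at multiple concentrations, and incubated 72 h at 37 degrees C; CellTiter-Glo is then added and luminescence read after 10 min.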
* = called active by the depositor; i = inactive; ? = inconclusive; · = no result given. Only some compounds are listed: those with a hit (about 8.9% of all), similar ones and a draw of the others. Unless noted, the call rests on the fitted dose curve; in most records, active means well fitted curve in the direction sought with a large enough effect; inconclusive means small, poorly fitted or top-dose-only effect, or another doubt; inactive means no such curve, though single readings can be large; an effect the other way counts as inactive or inconclusive.

SMILES	MCF10A rerep	SW480 rereplic	KB-3-1 tox	D3 antag	D3 ag	KB-V1 cytotox
c1ccc2oc(-c3[nH]ncc3CN3CCC(N4CCSCC4)CC3)cc2c1	23µM*	-6%	i	2	-9	i
Cc1ccc(NC(=O)CN2C(=O)NC3(CCCCCCC3)C2=O)cc1C	-1%	-5%	i	9	-3	23µM*
COc1ccc(C(=O)c2ccc(OC)c(OC)c2OC)cc1	3.7µM*	5.8µM*	5.8µM*	-4	-1	2.3µM*
CCOC(=O)c1nn(-c2ccc3c(c2)CCN3C(C)=O)cc1O	15µM*	16%	i	10	5	i
COC(=O)[C@@]12C[C@@H](CC(=O)N3CCSCC3)C(=O)N(CCc3ccc(OC)c(OC)c3)C1=CCC(C)(C)C2	·	·	i	8	-3	?
O=C(COC(=O)c1ccc2c(c1[N+](=O)[O-])C(=O)c1ccccc1C2=O)NC1CC1	?	?	?	-64*	-9	i
Oc1ccccc1-c1nc(/C=C/c2ccccc2Cl)no1	·	·	i	·	88*	i
O=C(CCC(=O)CCN1CCCCC1)CCN1CCCCC1	?	?	i	-67*	-1	i
COc1ccc(C2=CCCCCC2)c(OC)c1OC	?	-1%	i	14	-1	i
COc1ccc(-c2noc(CSc3nc4ccccc4[nH]3)n2)cc1	·	·	?	·	3	?
COc1cccc(C(=O)OCC(=O)N2CCc3ccccc3C2)c1OC	1%	-9%	i	-14	-4	i
Cc1cccc(CS(=O)(=O)c2ncc(Cl)c(C(=O)Nc3nc4ccc(F)cc4s3)n2)c1	·	·	?	·	-17	?
Cc1ccc(N2CCN(C(=O)C3CCN(S(=O)(=O)c4ccc5c(c4)oc(=O)n5C)CC3)CC2C)cc1 (configuration not stated)	·	·	i	·	-7	?
Nc1[nH]n2c(=O)cc(-c3ccccc3)nc2c1N=Nc1ccc(S(N)(=O)=O)cc1	-7%	1%	i	?	-5	i
COCCN1C[C@@H](CO)O[C@@H](n2cnc3c(N4CCN(CCO)CC4)ncnc32)C1	·	·	i	3	-14	i
C=CC[C@H]1Cc2c(cccc2[N+](=O)[O-])[C@H](CC=C)N1	2%	?	i	-10	25	i
CCOC(=O)c1nnn(C(CC)C(=O)Nc2ccc(F)cc2)c1C(=O)OCC (configuration not stated)	·	·	i	·	-14	?
CC(=O)N[C@@H](C=O)[C@H](O)[C@H](O)[C@@H](O)CO	·	·	·	·	-1	·
Cc1cccc(N2CCN(CCNC(=O)c3cc4c(s3)CS(=O)(=O)C4)CC2)c1C	9%	-5%	i	6	86*	?
COc1cc(OC)c(NC(=O)c2cc3c(=O)oc4ccc(C)cc4c3s2)cc1Cl	·	·	i	·	-8	?
CCOc1ccc(-n2c(=O)c3c(C)c(C)sc3n(Cc3c(F)cccc3Cl)c2=O)cc1	·	·	i	·	9	i
Cc1ccc(-c2csc3ncnc(SCC(=O)c4ccc5c(c4)OCCO5)c23)cc1	14%	20%	i	11	18	i
CN(C)CCNc1ncnc2c1sc1nc(N3CCOCC3)c3c(c12)CC(C)(C)SC3	21µM*	?	?	0	-6	?
COC(=O)c1c(NC(=O)c2nc(SCc3ccc(C)cc3)ncc2Cl)sc2c1CCCC2	·	·	i	·	13	i
O=C(c1cc2cc(Cl)ccc2[nH]1)N1CCN(Cc2ccc3c(c2)OCO3)CC1	?	?	?	?	-15	?
SMILES	MCF10A rerep	SW480 rereplic	KB-3-1 tox	D3 antag	D3 ag	KB-V1 cytotox
COc1ccc(S(=O)(=O)N2CCCC2CNC(=O)C(=O)NCc2cccs2)cc1 (configuration not stated)	0%	3%	i	17	7	?
COc1ccc(CNC(=O)Cn2nnc(-c3ccc(C(F)(F)F)cc3)n2)cc1	·	·	i	·	16	?
O=C(CN1CCN(C(=O)CNC(=O)c2ccc(-c3ccccc3)cc2)CC1)Nc1ccccc1Cl	·	·	?	49	5	8.2µM*
Cn1c(N2CCN(S(=O)(=O)c3ccc(Cl)cc3)CC2)nc2ccccc21	-2%	-11%	i	1	15	16µM*
O=C(Nc1nc2c(F)cccc2s1)c1ccc([N+](=O)[O-])o1	?	?	i	?	-7	i
O=c1cc(C(Cl)(Cl)Cl)oc2c1ccc1ccccc12	8.2µM*	13µM*	?	-5	-5	i
COC(=O)C(Cc1ccccc1)OS(N)(=O)=O (configuration not stated)	4%	-3%	i	-58*	-12	i
Cc1c(C(=O)N2CCN(C/C=C/c3ccccc3)CC2)oc2c(F)cccc12	11%	-4%	i	-5	4	16µM*
COc1ccc(N2CCN(C(=O)c3cc4c(-c5ccccc5F)nn(C)c4s3)CC2)cc1	·	·	i	·	16	i
CCOC(=O)NC(=O)/C(N=Nc1cccc(C(F)(F)F)c1)=C(\C)O	-30%	-6%	i	13	2	i
COc1ccc(CC(=O)Nc2c(C(=O)Nc3ccc(F)cc3)oc3ccccc23)cc1OC	·	·	i	·	1	i
CCOC(=O)N1CCc2c(sc3c2C(=O)NC(c2ccccc2)N3)C1 (configuration not stated)	?	9.2µM*	?	11	3	i
Cc1noc(Cn2c(=O)c3ccccc3n(CC(=O)Nc3cc(Cl)ccc3C)c2=O)n1	·	·	i	·	-14	i
O=C(O)c1ccccc1C(=O)N1CCN(c2cccc(Cl)c2)CC1	-1%	0%	i	-55*	-18	i
CCCc1c(-c2ccc(Cl)cc2)ncn1CCc1ccccc1OC	·	·	?	18	7	18µM*
CCOC(=O)CSC1=Nc2ccccc2C2=NC(CCC(=O)NCc3ccccc3)C(=O)N12 (configuration not stated)	·	·	?	·	-3	?
COc1ccc(C(CNC(=O)c2oc3ccc(Br)cc3c2C)N2CCCCC2)cc1 (configuration not stated)	18%	-3%	?	-76*	-15	?
O=C(Nc1c2c(nn1-c1ccc(F)cc1)CS(=O)(=O)C2)C12CC3CC(CC(C3)C1)C2	-3%	2%	i	12	-4	23µM*
Cc1ccc(C(=O)Nc2ccccc2C(=O)N2CC3(C)CC2CC(C)(C)C3)cc1 (configuration not stated)	26µM*	?	i	4	-2	?
CC(=O)c1cc(-c2ccccc2)n(CC(=O)N2CCN(C3CCCC3)CC2)c1C	0%	-1%	i	-2	-2	i
